# High-throughput results as filed in PubChem BioAssay.
# BoNT A protease: BoNT A light chain protease inhibition; multiplex microsphere protease substrate cleavage, flow cytometry; inhibition, % at 10 µM; hit rate 0.17% among 360,000; AID 588499
# Anthrax LF inh2: anthrax lethal factor protease inhibition; P15917; multiplex microsphere protease cleavage assay, LF; inhibition, % at 10 µM; hit rate 0.12% among 360,000
# SARS 3CLpro inh: SARS-CoV 3CLpro protease inhibition; recombinant SARS-CoV 3CLpro, quenched FRET peptide cleavage; hit rate 0.14% among 290,000; AID 1706; P0C6X7; inhibition, % at 6 µM; in the data active means inhibition above about 12%
# BJeLR viability: kills HRASV12-expressing BJeLR cells | BJeLR (HRASV12) viability, CellTiter-Glo ATP luminescence, 48 h | inhibition, % (no concentration beside the values) | hit rate 0.17% among 300,000 | AID 1554; in the data active means inhibition above about 50%; inconclusive means no clear call, values can overlap the other calls
# BoNT F protease: inhibitors of Botulinum neurotoxin F light chain protease | Multiplex microsphere protease cleavage assay, flow cytometry | inhibition, % at 10 µM | hit rate 0.22% among 360,000; in the data active means inhibition above about 35%, passing the limit was not always enough; inconclusive means no clear call, values can overlap the other calls
# Autofluor counter: compound fluorescence in toxin protease inhibitor counterscreen. hit rate 3.1% among 360,000. fluorescence intensity (no concentration beside the values). compound autofluorescence counterscreen, microsphere flow cytometry; active compounds read high; in the data active means fluorescence intensity above about 16000; inconclusive means no clear call, values can overlap the other calls
# A number is an active result; - = inactive; ? = inconclusive; . = no result shown. Most compounds without a hit are left out; they make up all but 3.6% or so of the library. Unless noted, no stated cut-off is given here; in the data, active means inhibition above about 30%; inconclusive means no clear call, values can overlap the other calls; inactive means below that.
SMILES,BoNT A protease,Anthrax LF inh2,SARS 3CLpro inh,BJeLR viability,BoNT F protease,Autofluor counter
CC1Oc2ccccc2N(CC(=O)NCCc2ccccc2)C1=O (stereo not given),-,-,-,-,-,26874
c1ccc(CNn2nnnc2-c2ccccc2)cc1,-,-,-,-,-,19323
Cc1ccc(C(=O)Oc2ccc(C(=O)COC(=O)c3cnccn3)cc2)cc1,-,-,-,-,-,16162
CCn1c2ccccc2c2cc(NC(=O)c3cccc(OC)c3)ccc21,-,-,-,-,-,22832
O=C(Cc1ccccc1)Nc1ccc(C(=O)O)cc1,?,-,-,-,-,23610
CCC1(C)Cc2ccccc2-c2nc3n(c(=O)c21)CCCCC3 (stereo not given),-,-,-,-,-,21213
c1ccc(-n2nnnc2SCc2cn3cccnc3n2)cc1,-,-,-,-,-,23611
COc1ccc(Nc2nc(C(=O)NCCCN3CCOCC3)cs2)cc1,-,-,-,-,-,16850
O=C(NC1CCCC1)C(c1ccco1)N(Cc1ccccc1)C(=O)c1csnn1 (stereo not given),?,-,-,-,-,20226
COc1ccccc1NC(=O)CNC(=O)c1ccccc1,-,-,-,-,-,-
O=C(CN1CCCCC1)Nc1cccc(Oc2ccccc2)c1,-,-,-,-,-,23011
CN(CC(=O)Nc1ccc(N2CCOCC2)cc1)C(=O)c1ccc(CS(C)(=O)=O)cc1,-,-,.,.,-,-
O=C(COc1ccc(S(=O)(=O)NCc2ccccc2)cc1)NCc1cccnc1,-,-,-,-,-,-
Cc1nc2c(-c3ccccc3)c(C)nn2c(C)c1CCC(=O)N1CCC2(CC1)OCCO2,?,?,-,-,62,?
Cc1ccc(S(=O)(=O)NNc2ccccc2)cc1,?,-,-,-,-,16260
CN1CCN(CCCNC(=O)C2CC(=O)N(C3CCCCC3)C2)CC1 (stereo not given),-,-,-,-,-,-
C=CCn1c(SCC(=O)Nc2cc(C)on2)nc2ccccc21,-,-,.,.,-,-
CCCN(C)C1CN(Cc2cn(Cc3cc(C)cc(C)c3)nn2)S(=O)(=O)C1 (stereo not given),-,-,.,.,-,-
CC(=O)c1cccc(OC(=O)C2=CC=CN3CCS(=O)(=O)N=C23)c1,-,-,.,.,-,-
N=c1n(CCN2CCCC2)c2ccccc2n1CC(O)c1ccco1 (stereo not given),-,-,-,-,-,21466
O=C1c2ccccc2C(O)(c2ccccc2)N1C1CC1 (stereo not given),-,-,-,-,-,-
COc1ccc(C(C)=O)cc1CN1C(=O)NC2(CCCCC2)C1=O,-,-,-,-,-,-
Cc1ccc(-c2nc(-c3cccnc3)no2)cc1,-,-,-,-,-,-
CC(=O)Oc1ccc(C(=O)Nc2cccnc2)cc1,-,-,-,-,?,-
COc1ccc2nc(SCC(N)=O)[nH]c2c1,?,-,-,-,-,22930
SMILES,BoNT A protease,Anthrax LF inh2,SARS 3CLpro inh,BJeLR viability,BoNT F protease,Autofluor counter
CC1CCCC(NC(=O)c2cccc(S(=O)(=O)N3CCN(c4ccccc4)CC3)c2)C1C (stereo not given),-,-,.,-,-,-
CCOC(=O)c1cc(-c2ccc(N)cc2)sc1N,-,-,-,-,-,18171
CC(C)OC(=O)c1nn2c(C(F)(F)F)cc(-c3ccc(Br)o3)nc2c1Br,-,-,-,-,-,20340
Cc1ccc(-c2c(=O)n(OCc3ccccn3)c3ccccc3[n+]2[O-])cc1,.,.,-,.,.,.
O=C(Nc1ccc(Cl)cc1)N[C@@H]1c2c(ccc3ccccc23)OC[C@@H]1CO,-,-,-,-,-,23698
CCCNc1cc(C)c(C#N)c2nc3ccccc3n12,-,-,-,.,-,-
CCC(C)[C@H](NC(=O)N1CC(=O)Nc2ccccc21)C(=O)N1CCC[C@H]1C(=O)O (stereo not given in full),-,-,-,-,-,-
CCOc1ccc(S(=O)(=O)NC(C)(C)C)cc1-c1nc2c(C(C)(C)C)nn(C)c2c(=O)[nH]1,-,-,-,-,-,-
CCN(CC)CCCNC(=O)CC1Oc2ccc(C)cc2NC1=O (stereo not given),-,-,-,-,-,-
